# From PubChem
# Only some compounds are listed: those with a hit (about 3.6% of all), similar ones and a draw of the others.
# EBV LMP1 NFkB = EBV LMP1-driven NF-kappaB luciferase reporter inhibitors, primary screen, cell-based, luminescence, single point; inhibition, % at 12.5 µM; hit rate 0.69% among 350,000; LMP1-induced NF-kappaB luciferase reporter cells; in the data active = inhibition above about 41%; inconclusive = no clear call, values can overlap the other calls;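 also: 0% = neutral control wells and 100% = reference inhibitor control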
# TWEAK Fn14 block = inhibitors of TWEAK-Fn14 signaling, primary screen, luciferase reporter cells, uHTS; TWEAK-stimulated Fn14 reporter cells, luciferase luminescence, 8 h; AID 1159606, 2016; hit rate 2% among 360,000; inhibition, % at 10 µM; in the data active = inhibition above about 50%
# HSF1 inhib = HSF1 inhibitors in luciferase reporter cells, primary screen, cell-based, NIH3T3, luminescence; NIH3T3-HGL HSE-luciferase, MG132-induced, luminescence 8 h; active compounds read low; activity change, negative = inhibition, % at 7.5 µM (by protocol); hit rate 0.77% among 300,000; AID 2098, 2009;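 active = more than half of replicate wells show activity change below -50%, luminescence cut by over half; inconclusive = some wells, but at most half, below -50%; inactive = no replicate well below -50%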;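 also: luciferase reports HSF-1 transcriptional activity via heat shock element; 0% = median of DMSO wells and -100% = zero luminescence signal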
# LGR2 antag = inhibitors of bursicon-induced LGR2 CRE-luciferase signal, primary screen, cell-based, HEK293, CRE-luciferase reporter, bursicon stimulation; Drosophila bursicon receptor LGR2 (rickets); bursicon-stimulated, 4 h; inhibition, % at 9.99 µM; hit rate 0.35% among 380,000; AID 720647, 2013;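 active = drop in luminescence signal, shown as inhibition above about 50% in the replicate tests, limit read from the data, passing the limit was not always enough; inconclusive = probably only some replicates passing the limit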;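 also: agonist challenge used bursicon conditioned medium at about half maximal strength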
# TROY NFkB inh = inhibitors of TROY-driven NF-kB signaling, primary screen, Q293 LMP1-TROYcd cells, NF-kB luciferase, uHTS; Q293 LMP1-TROYcd NF-kB luciferase reporter, 4 h; hit rate 0.98% among 360,000; inhibition, % at 10 µM;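 active = compounds whose plate-normalised and pattern-corrected inhibition of the luciferase reporter signal at the single screening dose is 50% or more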
# HSF1 activator = HSF-1 activators, primary screen, NIH3T3-HGL cells, MG132 stress, luminescence, single point. hit rate 1.7% among 300,000. activation, % at 9 µM. NIH3T3-HGL HSF-1 luciferase reporter, 8 h; 100% = twice DMSO control signal. AID 504408, 2011;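 active = mean replicate activation of at least 50% with a set share of replicates each reaching 50%; inconclusive = only one of those two conditions met; inactive = mean below 50% and too few replicates reaching it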;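 also: 0% = median of the neutral control wells and 100% = twice that signal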
# Numbers without * were called inactive; ? = inconclusive; / = no result given.
SMILES,EBV LMP1 NFkB,TWEAK Fn14 block,HSF1 inhib,LGR2 antag,TROY NFkB inh,HSF1 activator
Cc1ccc(S(=O)(=O)N(C)C[C@H]2Oc3ccc(NC(=O)Nc4ccc(C(F)(F)F)cc4)cc3C(=O)N([C@H](C)CO)C[C@@H]2C)cc1,/,/,/,11,/,/
COc1cc(NC(=O)c2cc(C)nc3ccccc23)cc(OC)c1,-3,-18,-60*,-10,-13,-70
O=C(COC(=O)c1ccc(S(=O)(=O)N2CCCC2)cc1)Nc1ccccc1,8,9,/,17,6,/
O=[N+]([O-])c1ccccc1OCCCOc1cccc2cccnc12,-7,-40,28,/,-36,55*
O=C(Nc1ccc(-c2ccccc2)cc1)[C@@H]1[C@@H](CO)[C@@H]2Cn3c(cccc3=O)[C@@H]2N1CC1CCCC1,/,/,/,40,/,/
Cc1ccccc1-c1nc2sc3c(c2c(=O)n1N)CCCC3,-15,71*,-60*,/,77*,-69
O=C(CN1C(=O)c2ccccc2S1(=O)=O)c1ccc(O)c(O)c1,23,48,5,4,29,21
C/C(=N/NC(=O)c1cc(C2CC2)[nH]n1)c1cccs1,60*,89*,-7,/,2,7
COc1ccc2c(CC(=O)Nc3ccc(OC)c(S(=O)(=O)N4CCOCC4)c3)coc2c1,-7,-6,6,11,17,0
CCN(CC)c1ccc(/C=N/NC(=O)c2cccc(S(=O)(=O)N3CCOCC3)c2)c(O)c1,55*,-2,-5,27,0,-4
CN1[C@@H]2Cn3c(ccc(-c4ccc(F)cc4)c3=O)[C@H]1[C@@H](C(=O)NC1CCC1)[C@@H]2CO,/,/,/,-4,/,/
O=Cc1ccc(-c2nc3ccccc3s2)o1,6,5,36,-2,-15,63*
CC(C)NC(=O)Nc1ccc2c(c1)C(=O)N([C@@H](C)CO)C[C@@H](C)[C@H](CN(C)C(=O)NC(C)C)OCCCC[C@H](C)O2,/,/,/,-5,/,/
Cc1sc2cc3c(c(C(=O)c4ccccc4)[n+]2c1C)-c1cccc2cccc-3c12,/,/,-44,65*,/,-38
Cc1ccc(S(=O)(=O)N(CCCO)CC(O)CON=C2c3ccccc3-c3ccccc32)cc1 (stereo unspecified),1,56*,5,/,33,20
O/N=C/c1ccc(OCc2ccccc2F)c(Cl)c1,-33,7,41,-57,-63,84*
COCCCn1nnnc1SCC(=O)Nc1nc2ccccc2s1,0,2,-4,2,81*,1
COc1ccc2nc(SCc3cccnc3)c(C#N)cc2c1,-8,-43,26,/,-39,24
CCOC(=O)c1c(C)[nH]c(C(=O)N/N=C/c2ccc(OC)c(OC)c2)c1C,4,-16,-8,-8,-8,-9
Cc1ccc(NC(=O)c2ccc(OC(=O)COc3ccc(Cl)cc3C)cc2)cc1,-20,-8,31,-45,-44,59*
C[C@@H]1CN([C@@H](C)CO)C(=O)c2cc(NS(=O)(=O)c3cn(C)cn3)ccc2O[C@@H](C)CCCCO[C@@H]1CN(C)C(=O)CCCN(C)C,/,/,/,-4,/,/
CCn1cc(C(=O)NN)c(=O)c2cc(F)c(NC3CCCCC3)cc21,3,-3,19,1,7,66*
COc1ccc2c3c(n(C)c2c1)[C@@H](CO)N(CC1CC1)CC31CN(C(C)=O)C1,/,/,/,-1,/,/
CCCNC(=O)N1CC2(C1)CN(C(=O)CC1CC1)[C@@H](CO)c1c2c2ccc(OC)cc2n1C,/,/,/,1,/,/
COc1ccc2c3c([nH]c2c1)[C@H](CO)N(C(=O)c1ccncc1)CC31CN(C(=O)Nc2cccc(F)c2)C1,/,/,/,-1,/,/
SMILES,EBV LMP1 NFkB,TWEAK Fn14 block,HSF1 inhib,LGR2 antag,TROY NFkB inh,HSF1 activator
O=C(Nc1ccccc1)C1=C[C@H](C2CCCCC2)C[C@H](OCCCCO)O1,5,57*,-39,-42,67*,-45
O=C(/C=C/c1ccc(Cl)cc1)NC(=S)Nc1ccc(NC(=O)c2ccco2)cc1,-30,39,32,3,-20,64*
O=C(/C=C/Sc1ccccc1)c1ccccc1,-24,90*,80,-50,34,117*
O=C(CN1CCN(c2ccc(O)cc2)CC1)Nc1cc(S(=O)(=O)N2CCCC2)ccc1Cl,-4,-29,-56*,11,-10,-66
CCOC(=O)/C(=C\c1ccc(N2CCC(c3ccccc3)=N2)cc1)C(C)=O,88*,29,/,22,42,/
C[C@H]1CN([C@@H](C)CO)C(=O)Cc2cc(NS(=O)(=O)c3ccc(Cl)cc3)ccc2O[C@H]1CN(C)Cc1ccc(-c2ccccc2)cc1,/,/,/,-21,/,/
Cc1c(CNCCCc2ccccc2)c(C(=O)O)c(C)n1Cc1ccccc1,8,39,-19,-46,52*,-26
Cn1cnc(CCNC(=O)C[C@@H]2CC[C@@H]3[C@H](COC[C@@H](O)CN3C(=O)Nc3ccc(F)cc3)O2)c1,/,/,/,-9,/,/
O=C1c2ccccc2C(=O)N1CSc1nnnn1-c1ccccc1,3,5,5,/,-32,22
C[C@H]1CN([C@@H](C)CO)C(=O)c2cc(NC(=O)Cn3cnnn3)ccc2O[C@H]1CN(C)C,/,/,/,-13,/,/
COc1ccccc1CN1[C@H](CO)[C@@H]2c3ccccc3N(C(=O)C3CC3)C[C@@H]21,/,/,/,2,/,/
CC(=O)Nc1ccc(NC(=O)c2c(C)nc3ccccn23)cc1,-10,-9,-6,/,-6,-1
CCC(C)n1c(NC(=O)c2ccccc2)c(C#N)c2nc3ccccc3nc21 (stereo unspecified),12,42,-4,-7,58*,-11
O=C(N/N=C/c1ccccn1)c1ccc([N+](=O)[O-])cc1,-6,4,-81*,3,-15,-85
Cc1ccc(-c2nc(-c3ccncc3)no2)c(Cl)c1,9,69*,19,75*,30,40
C[C@H](CO)N1C[C@H](C)[C@H](CN(C)C(=O)Nc2ccccc2)Oc2ccc(NC(=O)CCC(F)(F)F)cc2CC1=O,/,/,/,-2,/,/
O=C(Nc1ccc2c(c1)OCCO2)c1coc2ccccc2c1=O,18,87*,-52*,14,85*,-61
Cc1ccc(S(=O)(=O)N(C)C[C@@H]2OCCCC[C@H](C)Oc3ccc(NC(=O)Nc4cccc5ccccc45)cc3C(=O)N([C@H](C)CO)C[C@H]2C)cc1,/,/,/,-1,/,/
COc1ccc(-c2ccc3n(c2=O)C[C@@H]2[C@@H](CO)[C@H](C(=O)NCC4CC4)[C@H]3N2S(C)(=O)=O)cc1,/,/,/,-13,/,/
CCOCCCn1c(SCC(=O)Nc2cccc(S(=O)(=O)NC3=NCCCCC3)c2)nc2ccccc2c1=O,8,5,1,-18,14,-7
